Experimental data from PubChem BioAssay (Tox21).
Records with an inconclusive call do not appear. Entries that show only a call come without a potency. Activity calls are given as the source filed them. Unless noted, calls follow the shape of the full dose curve.

Assays:
[1] = Nuclear factor erythroid 2-related factor 2/antioxidant responsive element (Nrf2/ARE) small molecule agonists: luciferase reporter gene qHTS assay in human keratinocytes (AID 1919969); also: nearly all actives have a fitted effect of over 35% in size; also: potency is read from the fitted curve at half-maximal effect
[2] = target: Gonadotropin-releasing hormone receptor (Homo sapiens) (UniProt P30968); test: Human gonadotropin-releasing hormone receptor (GnRHR) small molecule agonists, calcium flux assay in GnRHR-HEK293 cells (AID 1920063); also: nearly all actives have a fitted effect of over 35% in size
Method in brief: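 Intracellular calcium rise is the read-out: engineered human GnRHR HEK293 cells, dye-loaded, are exposed to DMSO-dissolved compounds and fluorescence at Ex/Em 480/540 is tracked for 3 min.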

[3] = target: KiSS-1 receptor (Homo sapiens) (UniProt Q969F8); test: Human kisspeptin (KISS1R) small molecule agonists, calcium flux assay in KISS1R-HEK293 cells (AID 1920064; active = well fitted activation curve with a large enough effect in the repeat runs)
Method in brief: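 Concentration-response testing used 15 concentrations in triplicate on human KISS1R-expressing HEK293 cells. Calcium-dependent fluorescence (Ex/Em 480/540) was followed kinetically for 3 min after compound transfer.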

[4] = G protein-coupled receptor (GPCR) small molecule agonists, calcium flux assay: HEK293 wild type cell line counter screen (AID 1920065)
Method in brief: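 Fluorescence intensity signals activation. After overnight (18 h) culture and a 1 h calcium dye load at 37 C, compounds are added by pin tool and the plate read at 480/540 nm for 3 min in 1 s steps.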

[5] = p53 small molecule agonists, cell-based qHTS assay with rat liver microsomes: qHTS cell viability counter screen (AID 1963580); also: nearly all actives have a fitted effect of over 45% in size
Method in brief: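 Cytotoxicity counter screen: intracellular ATP measured by CellTiter-Glo luminescence in the same wells as the beta-lactamase reporter read, on HCT-116 p53RE-bla cells exposed 16 h at 37 C to compounds with rat liver microsomes and NADPH, each 0.5 mg/mL final.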

[6] = target: 5-hydroxytryptamine receptor 2A (Homo sapiens) (UniProt P28223); test: 5-hydroxytryptamine receptor 2A (HTR2A) small molecule agonists, cell-based qHTS assay (AID 1963587); also: nearly all actives have a fitted effect of over 30% in size; also: potency is read from the fitted curve at half-maximal effect
Method in brief: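 CHO cells stably expressing human HTR2A, plated 18 h, loaded with calcium dye 1 h at 37 C. Agonist mode: compounds added and intracellular calcium fluorescence recorded kinetically for 2 min at 1 sec intervals.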

[7] = target: Muscarinic acetylcholine receptor M1 (Homo sapiens) (UniProt P11229); test: Cholinergic receptor muscarinic 1 (CHRM1) small molecule agonists, cell-based qHTS assay (AID 1963589); also: nearly all actives have a fitted effect of over 35% in size
Method in brief: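 Fluorescent calcium dye reports M1 activation in stably transfected CHO cells. Compounds, 15 concentrations, added after 1 h dye loading at 37 C; kinetic reading at 1 sec intervals.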

[8] = target: 5-hydroxytryptamine receptor 2A (Homo sapiens) (UniProt P28223); test: 5-hydroxytryptamine receptor 2A (HTR2A) small molecule antagonists, cell-based qHTS assay (AID 1963586); also: nearly all actives have a fitted effect of over 45% in size; also: potency is read from the fitted curve at half-maximal effect
Method in brief: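 CHO cells stably expressing human HTR2A were plated for 18 h at 37 C, then loaded with calcium dye for 1 h. Compounds were preincubated 5 min at room temperature before DOI (4 nM solution) was added. Kinetic fluorescence was read for 3 min.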

[9] = target: Muscarinic acetylcholine receptor M1 (Homo sapiens) (UniProt P11229); test: Cholinergic receptor muscarinic 1 (CHRM1) small molecule antagonists, cell-based qHTS assay (AID 1963588); also: nearly all actives have a fitted effect of over 40% in size; also: potency is read from the fitted curve at half-maximal effect
Method in brief: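 Compounds were tested at 15 concentrations in three independent runs. Dye-loaded CHRM1-CHO cells were exposed 5 min at room temperature before stimulation by acetylcholine added at 50nM. Intracellular calcium was read kinetically on FDSS for 3 min.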

[10] = cAMP Responsive Elements (CRE) small molecule agonists, cell-based qHTS assay (AID 1963590)
Method in brief: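 Compound exposure lasted 3 h at 37 C/5% CO2 in CRE-bla HEK 293T cells grown in assay medium with 10% dialyzed FBS and 25 mM HEPES. Reporter signal came from LiveBLAzer B/G FRET substrate, 2 h, room temperature.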

[11] = target: Beta-2 adrenergic receptor (Homo sapiens) (UniProt P07550); test: Adrenergic beta2 receptor (ADRB2) small molecule antagonists, cell-based qHTS assay (AID 1963592); also: nearly all actives have a fitted effect of over 50% in size; also: potency is read from the fitted curve at half-maximal effect
Method in brief: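 Assay format: CHO-ADRB2 cells, 18-20hr seeding at 37C/5% CO2, then compound plus 1nM isoproterenol agonist mix for 0.5hr RT. Homogeneous time-resolved fluorescence cAMP detection after 1hr, expressed as 665/615 nm ratio.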

[12] = target: Beta-2 adrenergic receptor (Homo sapiens) (UniProt P07550); test: Adrenergic beta2 receptor (ADRB2) small molecule agonists, cell-based qHTS assay (AID 1963593);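 also: CHO cells stably overexpressing human ADRB2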
Method in brief: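 CHO cells stably over-expressing ADRB2 were plated overnight at 37C, then dosed with compounds plus a stimulation mix containing 100uM IBMX and 25uM Ro-20-1724 for 0.5hr at room temperature. cAMP was measured by HTRF competition, 1hr.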

[13] = target: D(2) dopamine receptor (Homo sapiens) (UniProt P14416); test: Dopamine D2 receptor (DRD2) small molecule agonists, cell-based qHTS assay (AID 1963594); also: nearly all actives have a fitted effect of over 35% in size
Method in brief: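 HEK293 cells stably expressing human DRD2, pre-treated with PDE inhibitor Ro20-1724 (0.1 mM final) and compound 10 min at room temperature, then stimulated with NKH477 (200nM […]) for 30 min. cAMP read by HTRF (665/620 nm).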

[14] = target: D(2) dopamine receptor (Homo sapiens) (UniProt P14416); test: Dopamine D2 receptor (DRD2) small molecule antagonists, cell-based qHTS assay (AID 1963595; active = well fitted inhibition curve with a large enough effect in the signal ratio in the repeat runs, with a control signal flat; the % refers to the signal ratio)
Method in brief: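 Human DRD2 antagonist qHTS measuring cAMP by HTRF. The cells are exposed to compound for 10 min, then to NKH477 (200 nM) and quinpirole (12 nM) for 30 min at RT, with Ro20-1724 (0.1 mM) present throughout.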

[15] = p53 small molecule agonists, cell-based qHTS assay with human liver microsomes: qHTS cell viability counter screen (AID 1963579); also: nearly all actives have a fitted effect of over 45% in size; also: potency is read from the fitted curve at half-maximal effect
Method in brief: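 Seed p53RE-bla cells at 4,000 per well; incubate 5 h at 37 C; add compound, human liver microsomes and NADPH; incubate 16 h at 37 C; add CellTiter-Glo; after 30 min at room temperature, read luminescence.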

[16] = p53 small molecule agonists, cell-based qHTS assay with human liver microsomes (AID 1963577)
Method in brief: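 Cells carrying a p53-responsive bla reporter were rested 5 h (37 C, 5% CO2) before compound transfer. Human liver microsomes plus NADPH, 0.5 mg/mL final apiece, supplied metabolism during the 16 h 37 C exposure.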

[17] = p53 small molecule agonists, cell-based qHTS assay with rat liver microsomes (AID 1963578)
Method in brief: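 Fluorescence from a beta-lactamase reporter under a p53 response element was measured after cells had been incubated 16 h at 37 C with test compound and rat liver microsomes plus NADPH (0.5 mg/mL final each).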

[18] = p53 small molecule agonists, cell-based qHTS assay: qHTS cell viability counter screen (AID 1963581); also: nearly all actives have a fitted effect of over 45% in size; also: potency is read from the fitted curve at half-maximal effect
Method in brief: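 Luminescence from CellTiter-Glo, reflecting ATP content, serves as the cytotoxicity measure; it is taken after the 2 h reporter substrate step in HCT-116 p53RE-bla cells dosed for 16 h at 37 C.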

[19] = p53 small molecule agonists, cell-based qHTS assay (AID 1963582; active = well fitted activation curve with a large enough effect in the signal ratio in the repeat runs, not every such curve was filed as active; the % refers to the signal ratio)
Method in brief: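 After plating, p53RE-bla cells sat 5 h in the incubator; compounds or DMSO vehicle were pinned in; a 16 h incubation at 37 C followed; FRET substrate was added and, 2 h later at RT, fluorescence was measured.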

[20] = cAMP Responsive Elements (CRE) small molecule antagonists, cell-based qHTS assay (AID 1963591; active = well fitted inhibition curve with a large enough effect in the signal ratio in the repeat runs, not every such curve was filed as active; the % refers to the signal ratio)
Method in brief: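 Stimulation used NKH477 at a final 0.25 uM for 3 h in compound-treated CRE-bla HEK293T cells, seeded 18 h beforehand. Reporter activity was measured with LiveBLAzer B/G FRET substrate after 2 h at room temperature.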

KiSS-1 receptor (Homo sapiens), sequence (Q969F8 whole entry, looked up): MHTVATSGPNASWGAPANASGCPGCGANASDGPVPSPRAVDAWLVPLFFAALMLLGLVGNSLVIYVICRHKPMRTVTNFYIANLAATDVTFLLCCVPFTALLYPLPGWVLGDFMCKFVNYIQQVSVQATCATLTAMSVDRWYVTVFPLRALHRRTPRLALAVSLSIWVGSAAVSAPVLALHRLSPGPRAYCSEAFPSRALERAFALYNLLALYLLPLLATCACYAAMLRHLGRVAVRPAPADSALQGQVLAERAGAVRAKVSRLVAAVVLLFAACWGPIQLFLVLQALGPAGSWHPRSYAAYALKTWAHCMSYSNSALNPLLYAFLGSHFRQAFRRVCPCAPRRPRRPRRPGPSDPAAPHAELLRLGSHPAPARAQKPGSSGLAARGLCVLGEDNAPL
Beta-2 adrenergic receptor (Homo sapiens), sequence (P07550 whole entry, looked up): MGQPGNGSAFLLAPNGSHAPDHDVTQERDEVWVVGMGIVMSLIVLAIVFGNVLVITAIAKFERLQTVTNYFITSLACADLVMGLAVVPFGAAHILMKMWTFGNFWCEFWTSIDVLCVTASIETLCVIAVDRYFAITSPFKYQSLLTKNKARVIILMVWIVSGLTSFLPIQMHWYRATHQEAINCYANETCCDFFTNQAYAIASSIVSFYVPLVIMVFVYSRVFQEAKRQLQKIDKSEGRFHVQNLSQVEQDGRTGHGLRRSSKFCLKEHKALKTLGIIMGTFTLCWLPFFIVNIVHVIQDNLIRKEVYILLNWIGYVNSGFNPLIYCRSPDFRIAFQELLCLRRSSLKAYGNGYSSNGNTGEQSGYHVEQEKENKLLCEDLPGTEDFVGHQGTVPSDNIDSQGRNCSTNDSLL
Muscarinic acetylcholine receptor M1 (Homo sapiens), sequence (P11229 whole entry, looked up): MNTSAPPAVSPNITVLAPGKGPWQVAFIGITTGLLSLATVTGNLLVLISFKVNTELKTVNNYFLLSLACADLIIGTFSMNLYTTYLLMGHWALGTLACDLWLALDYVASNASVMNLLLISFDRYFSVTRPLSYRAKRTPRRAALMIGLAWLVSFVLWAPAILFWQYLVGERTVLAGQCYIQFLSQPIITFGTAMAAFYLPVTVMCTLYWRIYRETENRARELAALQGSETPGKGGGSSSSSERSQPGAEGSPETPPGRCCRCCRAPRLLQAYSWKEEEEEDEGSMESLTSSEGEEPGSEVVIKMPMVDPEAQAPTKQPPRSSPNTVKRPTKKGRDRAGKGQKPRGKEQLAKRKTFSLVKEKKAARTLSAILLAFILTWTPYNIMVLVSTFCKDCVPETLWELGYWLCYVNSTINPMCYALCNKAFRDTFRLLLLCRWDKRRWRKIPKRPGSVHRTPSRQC
D(2) dopamine receptor (Homo sapiens), sequence (P14416 whole entry, looked up): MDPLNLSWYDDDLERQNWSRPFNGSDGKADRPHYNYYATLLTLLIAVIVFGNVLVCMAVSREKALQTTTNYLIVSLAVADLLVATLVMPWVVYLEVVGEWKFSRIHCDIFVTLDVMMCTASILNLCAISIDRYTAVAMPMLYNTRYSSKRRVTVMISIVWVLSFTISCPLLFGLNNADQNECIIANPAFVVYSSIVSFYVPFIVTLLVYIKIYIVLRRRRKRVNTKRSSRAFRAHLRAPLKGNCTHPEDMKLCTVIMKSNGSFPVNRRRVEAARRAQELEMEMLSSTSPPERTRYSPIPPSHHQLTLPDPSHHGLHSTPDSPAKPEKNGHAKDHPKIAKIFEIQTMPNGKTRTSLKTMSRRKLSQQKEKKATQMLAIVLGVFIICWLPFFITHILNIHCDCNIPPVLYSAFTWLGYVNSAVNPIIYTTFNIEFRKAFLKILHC
5-hydroxytryptamine receptor 2A (Homo sapiens), sequence (P28223 whole entry, looked up): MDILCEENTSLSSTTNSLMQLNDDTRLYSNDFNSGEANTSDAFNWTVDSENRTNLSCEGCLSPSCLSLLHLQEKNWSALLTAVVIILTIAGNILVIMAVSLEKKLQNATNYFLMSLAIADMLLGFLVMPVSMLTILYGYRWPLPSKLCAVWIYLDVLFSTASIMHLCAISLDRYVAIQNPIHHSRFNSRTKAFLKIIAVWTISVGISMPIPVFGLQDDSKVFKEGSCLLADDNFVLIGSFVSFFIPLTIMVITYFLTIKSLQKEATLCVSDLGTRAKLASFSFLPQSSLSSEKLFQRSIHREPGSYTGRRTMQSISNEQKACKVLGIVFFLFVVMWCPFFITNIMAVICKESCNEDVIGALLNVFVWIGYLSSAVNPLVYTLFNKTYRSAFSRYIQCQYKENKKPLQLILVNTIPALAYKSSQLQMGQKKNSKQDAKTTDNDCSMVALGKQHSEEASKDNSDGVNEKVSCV
Gonadotropin-releasing hormone receptor (Homo sapiens), sequence (P30968 whole entry, looked up): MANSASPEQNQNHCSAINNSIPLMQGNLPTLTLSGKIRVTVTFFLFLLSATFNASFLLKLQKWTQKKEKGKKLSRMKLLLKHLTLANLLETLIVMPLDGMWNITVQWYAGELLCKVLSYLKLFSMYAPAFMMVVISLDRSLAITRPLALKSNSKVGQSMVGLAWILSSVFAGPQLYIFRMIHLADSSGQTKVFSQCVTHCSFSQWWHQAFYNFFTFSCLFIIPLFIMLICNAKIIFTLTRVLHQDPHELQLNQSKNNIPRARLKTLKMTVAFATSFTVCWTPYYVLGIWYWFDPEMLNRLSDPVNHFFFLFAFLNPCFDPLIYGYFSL

Row | SMILES | Potency [1] | Potency [2] | Potency [3] | Potency [4] | Potency [5] | Potency [6] | Potency [7] | Potency [8] | Potency [9] | Potency [10] | Potency [11] | Potency [12] | Potency [13] | Potency [14] | Potency [15] | Potency [16] | Potency [17] | Potency [18] | Potency [19] | Potency [20]
1 | Nc1ccc(O)c([N+](=O)[O-])c1 | 19.3 µM (active) | inactive | inactive | inactive | inactive | inactive | inactive | – | – | – | – | – | – | – | – | – | – | – | – | –
2 | COc1c2occc2c(OC)c2c(=O)cc(C)oc12 | inactive | inactive | inactive | inactive | inactive | inactive | inactive | inactive | inactive | inactive | inactive | inactive | inactive | inactive | – | – | – | – | – | –
3 | O=C1Cc2ccccc2N1c1c(Cl)cccc1Cl | inactive | inactive | inactive | inactive | inactive | – | inactive | inactive | inactive | – | inactive | inactive | inactive | – | inactive | – | – | – | – | –
4 | COc1cc(NCc2ccc3nc(N)nc(N)c3c2C)cc(OC)c1OC | inactive | inactive | inactive | inactive | inactive | inactive | inactive | inactive | inactive | – | inactive | inactive | inactive | – | inactive | – | – | – | – | –
5 | O=C(Oc1ccccc1)c1cccc(C(=O)Oc2ccccc2)c1 | 1.15 µM (active) | inactive | inactive | inactive | inactive | – | inactive | – | inactive | – | – | – | inactive | – | inactive | – | – | – | – | –
6 | CCN(CC)c1ccc(C(=C2C=CC(=[N+](CC)CC)C=C2)c2cc(S(=O)(=O)O)ccc2S(=O)(=O)[O-])cc1 | inactive | inactive | inactive | – | – | inactive | inactive | inactive | inactive | inactive | – | – | – | – | inactive | inactive | inactive | 17.8 µM (active) | inactive | inactive
7 | CCC1=C[C@@H]2CN(C1)Cc1c([nH]c3ccccc13)[C@@](C(=O)OC)(c1cc3c(cc1OC)N(C)[C@H]1[C@@](O)(C(=O)OC)[C@H](OC(C)=O)[C@]4(CC)C=CCN5CC[C@]31[C@@H]54)C2 | 0.376 µM (active) | inactive | inactive | inactive | – | – | – | – | – | – | inactive | inactive | inactive | inactive | – | – | – | – | – | –
8 | CO[Si](OC)(c1ccccc1)c1ccccc1 | inactive | inactive | inactive | – | – | inactive | inactive | inactive | inactive | inactive | inactive | – | inactive | inactive | inactive | inactive | inactive | – | – | inactive
9 | CCOC(=O)OC(C)OC(=O)[C@@H]1N2C(=O)[C@@H](NC(=O)[C@H](N)c3ccccc3)[C@H]2SC1(C)C (stereo partly specified) | inactive | inactive | inactive | inactive | inactive | inactive | inactive | – | inactive | inactive | inactive | – | inactive | inactive | – | – | – | inactive | – | inactive
10 | CCCC(CC)CCCCCCCN (stereo unspecified) | inactive | inactive | inactive | – | inactive | 44.7 µM (active) | inactive | 24.2 µM (active) | 4.84 µM (active) | inactive | inactive | – | inactive | inactive | inactive | – | – | inactive | inactive | inactive
11 | O=C(Nc1cccc(C(F)(F)F)c1)c1cc(Br)cc(Br)c1O | 9.69 µM (active) | inactive | inactive | – | – | inactive | inactive | inactive | inactive | – | 61.1 µM (active) | – | inactive | inactive | 9.13 µM (active) | inactive | inactive | – | – | –
12 | Nc1ccc(N=Nc2ccc(N)cc2)cc1 | inactive | inactive | inactive | – | inactive | – | inactive | – | inactive | inactive | inactive | – | inactive | inactive | inactive | inactive | inactive | inactive | inactive | inactive
13 | Cc1ccc(Nc2nccc(N(C)c3ccc4c(C)n(C)nc4c3)n2)cc1S(N)(=O)=O | 4.22 µM (active) | inactive | inactive | inactive | – | inactive | inactive | inactive | inactive | inactive | – | – | – | inactive | – | – | – | – | – | –
14 | O=C[C@@H](O)[C@H](O)[C@H](O)CO | inactive | inactive | inactive | – | inactive | inactive | inactive | inactive | inactive | inactive | – | inactive | inactive | inactive | inactive | inactive | – | inactive | inactive | inactive
15 | O=C1CCCCC1C1CCCCC1 (stereo unspecified) | inactive | inactive | inactive | inactive | inactive | inactive | inactive | inactive | – | inactive | – | – | inactive | inactive | inactive | – | – | – | – | inactive
16 | CC(C)=CCOc1ccc(/C=C/C(=O)c2ccc(OCC=C(C)C)cc2OCC(=O)O)cc1 | 26.6 µM (active) | inactive | inactive | inactive | inactive | inactive | inactive | – | – | – | inactive | inactive | inactive | inactive | inactive | – | – | – | – | –
17 | CN(C)CCN(Cc1ccccc1)c1ccccn1 | inactive | inactive | inactive | inactive | inactive | inactive | inactive | 7.29 µM (active) | – | – | inactive | – | – | inactive | inactive | – | – | – | – | inactive
18 | COc1ccc(-c2nc3ccc(C4=NNC(=O)CC4C)cc3[nH]2)cc1 (stereo unspecified) | inactive | inactive | inactive | inactive | – | inactive | inactive | 0.23 µM (active) | inactive | – | inactive | inactive | – | inactive | – | – | – | – | – | –
